Test results: PubChem BioAssay (NCATS)
“And” between values parts separate entries of the source, which are not always exact repeats. Identical values can stand only once. Records with an inconclusive call do not appear. A call without a number means that no potency is given here. Some structures have more than one record in an assay (separate samples or runs), and their calls can disagree. The source made the active and inactive calls. Unless noted, the call rests on the fitted dose curve.

Legend:
[1] = molecular target: Thyroid hormone receptor beta (Homo sapiens) (UniProt P10828); assay: qHTS assay for small molecule agonists of thyroid hormone receptor beta signaling (AID 588545)
Outline: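 Agonist-mode beta-lactamase reporter assay, HEK 293 cells, 2% charcoal/dextran FBS; cells plated 4 hrs, compound 18 hrs at 37 C, CCF4 2 hrs RT. Normalized to 10 nM T3 (100%) and DMSO (0%); Hill fit gives EC50, efficacy.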

[2] = qHTS assay for small molecule antagonists of retinoid X receptor alpha signaling (AID 588546; active means well fitted inhibition curve with a large enough effect in the signal ratio, with a control signal flat, not every such curve was filed as active; the % refers to the signal ratio; further: potency means the concentration at half of the fitted maximal effect;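 on max response: cells stimulated with 9-cis-retinoic acid as agonist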); conditions: HEK293T RXRa-UAS-bla, beta-lactamase ratio, antagonist mode; measured here: W530 green channel, cytotoxicity proxy
Outline: (§1)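 Beta-lactamase reporter inhibition, read as CCF4 fluorescence ratio (ex 405, em 460/530 nm) after 2 h at RT. HEK293T UAS-bla cells, 2500/well, were stimulated with 9-cis-RA at 500 or 100 nM final alongside test compound for 18 h at 37 C.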

[3] = molecular target: Retinoic acid receptor RXR-alpha (Homo sapiens) (UniProt P19793); assay: as above; conditions: HEK293T RXRa-UAS-bla, beta-lactamase ratio, antagonist mode
Outline: as §1

[4] = molecular target: Thyroid hormone receptor beta (Homo sapiens) (UniProt P10828); assay: qHTS assay for small molecule antagonists of thyroid hormone receptor beta signaling (AID 588547; active means well fitted inhibition curve with a large enough effect in the signal ratio, with a control signal flat, not every such curve was filed as active; the % refers to the signal ratio;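 further: cells stimulated with 0.4 nM T3 agonist during compound exposure; series mostly up to about 77 µM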); conditions: TR-UAS-bla HEK293, beta-lactamase ratio, antagonist mode, 18 h
Outline: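 Inhibition of T3-driven (0.4nM final) beta-lactamase reporter activity was measured over 0.59 nM to 92 uM compound after 18 h at 37 C. The cells were GripTite HEK293 TR-UAS-bla in charcoal/dextran-stripped serum, with CCF4 ratio read-out and IC50 from Hill fits.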

[5] = molecular target: Voltage-gated inwardly rectifying potassium channel KCNH2 (Homo sapiens) (UniProt Q12809); assay: qHTS Assay for Small Molecule Inhibitors of the Human hERG Channel Activity (AID 588834; active means well fitted inhibition curve with a large enough effect;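 further: lower thallium flux fluorescence means stronger hERG block; nearly all actives have a fitted effect of over 50% in size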; further: potency means the concentration at half of the fitted maximal effect)
Outline: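 In hERG-transduced U2OS cells, dye-loaded for 1 hr at room temperature in dark, test compounds incubated 10 min at 37 °C before thallium stimulation. AC50 values derived by Hill modelling of concentration-response.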

[6] = molecular target: Vitamin D3 receptor (Homo sapiens) (UniProt P11473); assay: qHTS assay for small molecule antagonists of vitamin D receptor signaling (AID 588541); further: potency means the concentration at half of the fitted maximal effect
Outline: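 Antagonist-mode beta-lactamase reporter assay: HEK293T VDR-UAS-bla cells were exposed to titrated compound alongside 1-alpha,25-dihydroxyvitamin D3 at 3 nM final for 16 h. Values were normalized to the 50 nM agonist control and DMSO basal, with IC50 and efficacy from Hill equation fits.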

[7] = molecular target: Vitamin D3 receptor (Homo sapiens) (UniProt P11473); assay: qHTS assay for small molecule agonists of vitamin D receptor signaling (AID 588543)
Outline: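 GeneBLAzer VDR-UAS-bla HEK293T cells in 2% charcoal-stripped FBS medium were dosed with compound titrations for 16 h at 37 °C; CCF4 β-lactamase readout (405 nm ex, 460/530 nm em). EC50 and efficacy from Hill fits, normalized to 50 nM calcitriol (100%) and DMSO (0%).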

[8] = qHTS assay for small molecule agonists of retinoid X receptor alpha signaling (AID 588544); conditions: HEK293T RXRa-UAS-bla, beta-lactamase reporter, 18 h; 530 nm emission
[9] = molecular target: Retinoic acid receptor RXR-alpha (Homo sapiens) (UniProt P19793); assay: as above
[10] = molecular target: Luciferin 4-monooxygenase (Photinus pyralis) (UniProt P08659); assay: Biochemical firefly luciferase enzyme assay for NPC (AID 624030; active means well fitted inhibition curve with a large enough effect; further: nearly all actives have a fitted effect of over 70% in size; further: potency means the concentration at half of the fitted maximal effect)
Outline: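 Direct inhibition of firefly luciferase enzyme (10 nM final, 50 mM Tris Acetate) assessed by luminescence within 5 minutes. Percent activity scaled between DMSO and PTC124 positive control, with concentration-effect curves classified by fit quality and response.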

Retinoic acid receptor RXR-alpha (Homo sapiens), sequence (P19793 whole entry, looked up): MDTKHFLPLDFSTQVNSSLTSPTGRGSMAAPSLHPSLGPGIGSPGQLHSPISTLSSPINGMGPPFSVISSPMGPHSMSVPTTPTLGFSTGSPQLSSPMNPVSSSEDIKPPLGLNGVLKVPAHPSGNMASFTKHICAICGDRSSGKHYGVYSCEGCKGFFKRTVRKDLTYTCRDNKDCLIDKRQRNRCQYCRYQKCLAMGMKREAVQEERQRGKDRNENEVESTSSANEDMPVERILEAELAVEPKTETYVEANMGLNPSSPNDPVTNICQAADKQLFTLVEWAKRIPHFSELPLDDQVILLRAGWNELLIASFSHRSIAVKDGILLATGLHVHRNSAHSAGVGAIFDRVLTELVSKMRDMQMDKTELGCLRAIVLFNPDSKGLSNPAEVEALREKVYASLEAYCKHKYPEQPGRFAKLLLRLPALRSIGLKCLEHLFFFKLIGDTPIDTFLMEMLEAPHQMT
Voltage-gated inwardly rectifying potassium channel KCNH2 (Homo sapiens), sequence (Q12809 whole entry, looked up): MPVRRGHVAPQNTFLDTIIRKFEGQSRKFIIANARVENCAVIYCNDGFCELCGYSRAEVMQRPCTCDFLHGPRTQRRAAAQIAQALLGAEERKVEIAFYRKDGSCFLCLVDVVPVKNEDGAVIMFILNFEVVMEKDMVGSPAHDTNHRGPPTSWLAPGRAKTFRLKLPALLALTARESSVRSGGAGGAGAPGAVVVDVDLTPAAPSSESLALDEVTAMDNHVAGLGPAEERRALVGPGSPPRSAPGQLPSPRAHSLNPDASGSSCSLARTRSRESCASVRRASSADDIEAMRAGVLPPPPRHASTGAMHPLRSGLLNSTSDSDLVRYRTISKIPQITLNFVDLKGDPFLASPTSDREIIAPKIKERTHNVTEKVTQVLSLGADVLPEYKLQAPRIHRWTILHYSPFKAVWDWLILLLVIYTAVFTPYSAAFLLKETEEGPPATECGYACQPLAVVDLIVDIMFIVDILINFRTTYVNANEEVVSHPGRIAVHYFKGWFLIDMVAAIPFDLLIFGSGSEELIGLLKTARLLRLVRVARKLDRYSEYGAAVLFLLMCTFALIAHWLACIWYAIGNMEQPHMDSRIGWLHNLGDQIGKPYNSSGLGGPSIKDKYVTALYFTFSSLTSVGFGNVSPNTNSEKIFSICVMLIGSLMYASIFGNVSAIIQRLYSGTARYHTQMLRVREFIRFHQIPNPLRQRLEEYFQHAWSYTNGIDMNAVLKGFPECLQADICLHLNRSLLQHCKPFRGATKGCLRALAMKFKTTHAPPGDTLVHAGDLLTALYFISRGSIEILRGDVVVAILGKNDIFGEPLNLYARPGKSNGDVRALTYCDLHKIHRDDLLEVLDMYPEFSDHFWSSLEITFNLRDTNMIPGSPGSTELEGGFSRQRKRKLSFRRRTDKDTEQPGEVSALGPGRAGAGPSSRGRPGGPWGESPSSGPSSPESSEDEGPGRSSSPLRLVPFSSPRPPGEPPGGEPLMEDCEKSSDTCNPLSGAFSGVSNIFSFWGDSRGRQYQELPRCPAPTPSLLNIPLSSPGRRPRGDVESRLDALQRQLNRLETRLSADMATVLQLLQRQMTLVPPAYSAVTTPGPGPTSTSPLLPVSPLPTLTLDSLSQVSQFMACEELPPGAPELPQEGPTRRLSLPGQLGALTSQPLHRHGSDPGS
Thyroid hormone receptor beta (Homo sapiens), sequence (P10828 whole entry, looked up): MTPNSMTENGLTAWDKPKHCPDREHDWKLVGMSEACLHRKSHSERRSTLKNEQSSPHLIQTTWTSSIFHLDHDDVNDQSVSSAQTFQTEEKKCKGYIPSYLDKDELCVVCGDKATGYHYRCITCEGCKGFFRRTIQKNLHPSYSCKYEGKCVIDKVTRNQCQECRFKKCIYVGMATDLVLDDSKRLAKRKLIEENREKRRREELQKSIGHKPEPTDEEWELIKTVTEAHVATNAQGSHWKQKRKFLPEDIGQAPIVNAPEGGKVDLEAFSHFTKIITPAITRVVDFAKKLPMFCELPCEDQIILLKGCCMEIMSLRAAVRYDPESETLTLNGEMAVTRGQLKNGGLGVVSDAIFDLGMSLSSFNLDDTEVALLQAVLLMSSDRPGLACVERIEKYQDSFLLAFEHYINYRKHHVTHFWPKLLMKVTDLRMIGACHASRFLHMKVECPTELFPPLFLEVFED
Vitamin D3 receptor (Homo sapiens), sequence (P11473 whole entry, looked up): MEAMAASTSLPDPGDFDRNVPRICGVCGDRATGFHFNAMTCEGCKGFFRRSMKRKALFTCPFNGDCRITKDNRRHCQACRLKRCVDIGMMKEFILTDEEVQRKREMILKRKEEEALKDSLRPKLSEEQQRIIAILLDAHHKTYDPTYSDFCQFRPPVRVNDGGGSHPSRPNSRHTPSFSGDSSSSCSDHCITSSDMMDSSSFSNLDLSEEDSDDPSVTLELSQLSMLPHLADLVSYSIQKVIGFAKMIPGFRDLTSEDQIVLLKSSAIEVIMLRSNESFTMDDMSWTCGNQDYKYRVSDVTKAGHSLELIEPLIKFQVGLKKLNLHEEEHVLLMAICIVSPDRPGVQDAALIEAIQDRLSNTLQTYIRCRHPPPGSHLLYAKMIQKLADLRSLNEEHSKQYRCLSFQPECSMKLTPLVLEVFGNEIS
Luciferin 4-monooxygenase (Photinus pyralis), sequence (P08659 whole entry, looked up): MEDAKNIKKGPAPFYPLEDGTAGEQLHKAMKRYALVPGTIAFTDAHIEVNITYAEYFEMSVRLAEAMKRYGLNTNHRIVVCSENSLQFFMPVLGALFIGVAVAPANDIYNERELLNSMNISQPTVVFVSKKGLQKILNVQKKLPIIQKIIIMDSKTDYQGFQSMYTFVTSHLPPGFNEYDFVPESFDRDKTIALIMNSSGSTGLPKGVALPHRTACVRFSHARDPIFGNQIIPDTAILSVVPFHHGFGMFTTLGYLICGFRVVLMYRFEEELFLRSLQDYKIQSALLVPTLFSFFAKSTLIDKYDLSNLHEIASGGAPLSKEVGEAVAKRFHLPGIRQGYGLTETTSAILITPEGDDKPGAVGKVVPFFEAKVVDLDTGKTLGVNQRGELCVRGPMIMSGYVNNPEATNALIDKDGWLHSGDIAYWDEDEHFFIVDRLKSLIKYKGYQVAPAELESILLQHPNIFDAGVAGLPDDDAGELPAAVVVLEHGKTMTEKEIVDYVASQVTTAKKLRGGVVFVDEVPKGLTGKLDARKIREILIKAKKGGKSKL

Compound: COc1ccc(C(=O)c2ccccc2)c(O)c1
- outcome [1]: inactive
- max response [2]: 4.73% and -13.9%
- max response [3]: -9.82% (inactive) and -18.3% (inactive)
- activity change % (negative = inhibition) [4]: -24% (inactive) and 5.53% (inactive)
- Potency [5]: 35.5 µM (active)

Compound: CCCCCCCCCCCCCCCCO
- Potency [6]: inactive
- outcome [7]: inactive
- max response [8]: 2.95%
- outcome [9]: inactive
- outcome [1]: inactive
- max response [2]: -10.1%
- max response [3]: -12.7% (inactive)
- activity change % (negative = inhibition) [4]: 11.7% (inactive)
- Potency [10]: inactive

Compound: O=C(NCCc1c[nH]c2ccccc12)c1cccnc1
- Potency [5]: inactive

Compound: N#C/C(=C1\SCC(c2ccccc2Cl)S1)n1ccnc1 (centres undefined)
- Potency [5]: inactive

Compound: NCCNc1cccc2ccccc12
- Potency [6]: inactive and 31.6 µM (active)
- outcome [7]: inactive
- max response [8]: 15.9%
- outcome [9]: inactive
- outcome [1]: inactive
- max response [2]: 2.26% and -22%
- Potency [3]: 44.7 µM (active)
- max response [3]: -21.1% (inactive)
- activity change % (negative = inhibition) [4]: -5.49% (inactive)
- Potency [5]: inactive
- Potency [10]: inactive

Compound: C/C=C/c1ccc(O)c(OC)c1
- max response [8]: -13.6% and -6.37%
- outcome [9]: inactive
- max response [2]: 1.1% and -9.34%
- max response [3]: 2.19% (inactive) and -7.41% (inactive)
- Potency [5]: inactive
- Potency [10]: inactive

Compound: CCOc1ccc(NC(C)=O)cc1
- Potency [6]: inactive
- outcome [7]: inactive
- max response [8]: 2.99% and -14.4%
- outcome [9]: inactive
- outcome [1]: inactive
- max response [2]: -2.9% and -4.43%
- max response [3]: -12.1% (inactive) and 5.41% (inactive)
- activity change % (negative = inhibition) [4]: 4.97% (inactive)
- Potency [5]: inactive
- Potency [10]: inactive

Compound: C#C[C@]1(O)CC[C@H]2[C@@H]3CCC4=Cc5oncc5C[C@]4(C)[C@H]3CC[C@@]21C
- outcome [7]: inactive
- max response [8]: 27%
- outcome [9]: inactive
- max response [2]: 10.7%
- max response [3]: -13.1% (inactive)
- Potency [5]: inactive
- Potency [10]: inactive

Compound: CCCCN1C[C@H](O)[C@@H](O)[C@H](O)[C@H]1CO
- Potency [5]: inactive

Compound: O=C(O)c1ccc(S(=O)(=O)N(Cl)Cl)cc1
- outcome [7]: inactive
- max response [8]: -8.23%
- outcome [9]: inactive
- outcome [1]: inactive
- max response [2]: -4.72%
- max response [3]: 3.99% (inactive)
- activity change % (negative = inhibition) [4]: 9.05% (inactive)
- Potency [10]: inactive

Compound: C=C[C@@]1(C)CC(=O)[C@]2(O)[C@@]3(C)[C@@H](O)CCC(C)(C)[C@@H]3[C@H](O)[C@H](OC(C)=O)[C@@]2(C)O1
- Potency [6]: inactive
- outcome [7]: inactive
- outcome [1]: inactive
- activity change % (negative = inhibition) [4]: 10.4% (inactive)
- Potency [5]: inactive
- Potency [10]: inactive

Compound: N[C@H](C(=O)O)[C@@H](O)c1ccc(O)c(O)c1
- Potency [5]: inactive

Compound: COc1cc([C@H]2Oc3cc([C@H]4Oc5cc(O)cc(O)c5C(=O)[C@@H]4O)ccc3O[C@@H]2CO)ccc1O
- Potency [6]: inactive
- outcome [7]: inactive
- Potency [5]: inactive
- Potency [10]: inactive

Compound: Oc1ccc(Cl)cc1Cc1cc(Cl)ccc1O
- Potency [6]: inactive
- outcome [7]: inactive
- max response [8]: -27.5% and -0.357%
- outcome [9]: inactive
- outcome [1]: inactive
- Potency [5]: 28.2 µM (active)
- Potency [10]: inactive

Compound: CN(C)C(=O)Nc1ccc(Cl)c(Cl)c1
- max response [8]: -0.181%
- outcome [9]: inactive
- outcome [1]: inactive
- max response [2]: 0.705%
- max response [3]: 4.3% (inactive)
- activity change % (negative = inhibition) [4]: -2.96% (inactive)
- Potency [5]: inactive
- Potency [10]: inactive

Compound: NS(=O)(=O)c1cc2c(cc1Cl)NC(CC1CCCC1)NS2(=O)=O (centres undefined)
- Potency [5]: inactive

Compound: OC[C@H]1O[C@@H]2O[C@H]3[C@H](O)[C@@H](O)[C@@H](O[C@H]4[C@H](O)[C@@H](O)[C@@H](O[C@H]5[C@H](O)[C@@H](O)[C@@H](O[C@H]6[C@H](O)[C@@H](O)[C@@H](O[C@H]7[C@H](O)[C@@H](O)[C@@H](O[C@H]8[C@H](O)[C@@H](O)[C@@H](O[C@H]1[C@H](O)[C@H]2O)O[C@@H]8CO)O[C@@H]7CO)O[C@@H]6CO)O[C@@H]5CO)O[C@@H]4CO)O[C@@H]3CO
- max response [8]: 2.91%
- outcome [9]: inactive
- outcome [1]: inactive
- max response [2]: 2.41%
- max response [3]: 10.2% (inactive)
- activity change % (negative = inhibition) [4]: 2.69% (inactive)
- Potency [5]: inactive
- Potency [10]: inactive

Compound: NC(=O)c1ccccc1O
- Potency [6]: inactive
- outcome [7]: inactive
- max response [8]: -2.87%
- outcome [9]: inactive
- outcome [1]: inactive
- max response [2]: -19%
- max response [3]: 18.9% (inactive)
- activity change % (negative = inhibition) [4]: -15.4% (inactive)
- Potency [5]: inactive
- Potency [10]: inactive

Compound: CCCCCCCCCCCCCC(=O)OC(C)C
- Potency [6]: inactive
- outcome [7]: inactive
- max response [8]: -13.5%
- outcome [9]: inactive
- outcome [1]: inactive
- max response [2]: -10.1%
- max response [3]: 7.8% (inactive)
- Potency [5]: inactive
- Potency [10]: inactive

Compound: CCCCOC(=O)CC(CC(=O)OCCCC)(OC(C)=O)C(=O)OCCCC
- Potency [6]: inactive
- outcome [7]: inactive
- max response [8]: 10.7%
- outcome [9]: inactive
- outcome [1]: inactive
- max response [2]: -7.31%
- max response [3]: -5.69% (inactive)
- activity change % (negative = inhibition) [4]: 12.8% (inactive)

Compound: CC1(C)OC[C@@H]2O[C@@]3(C(=O)O)OC(C)(C)O[C@H]3[C@@H]2O1
- Potency [6]: inactive
- outcome [7]: inactive
- max response [8]: 0.747%
- outcome [9]: inactive
- outcome [1]: inactive
- max response [2]: -2.62%
- max response [3]: 1.08% (inactive)
- activity change % (negative = inhibition) [4]: -3.12% (inactive)

Compound: CC1(COc2ccc(CC3SC(=O)NC3=O)cc2)CCCCC1 (centres undefined)
- outcome [1]: inactive
- max response [2]: 20.2%
- max response [3]: -22.1% (inactive)
- activity change % (negative = inhibition) [4]: -31.9% (inactive)
- Potency [10]: 16.1 µM (active)
